Experimental data: PubChem BioAssay AID743446 (Broad Institute, 2014)
Measured potencies and affinities stand elsewhere. Active and inactive are the calls of the source. How the calls were made is not given here.

Assay: viability loss in HEK293 cells – cell-based, plate reader, cherry-picked samples, cytotoxicity control, dose response (AID 743446)
Conditions: active compounds read low; at 26 µM unless noted

Question: With `O=C(O)c1nn(Cc2ccc(Cl)cc2Cl)c2ccccc12` as the compound, how does the max activity read?
Answer: 19.3% [at 0.38 µM] (inactive)

Question: Which max activity does the source give for `COC(=O)c1ccc(NC(=O)CSc2nc3ccc(N4C(=O)C5C6C=CC(C6)C5C4=O)cc3s2)cc1` (stereo not given) here?
Answer: -25.2% (inactive)

Question: Which max activity does the source give for `CC(C)(C)n1cc(C(=O)c2ccc3ccccc3c2O)cn1` here?
Answer: -8.13% (inactive)

Question: For `O=Cc1cn(Cc2cccc([N+](=O)[O-])c2)c2ccccc12`, which max activity is on record?
Answer: -15.2% [at 12 µM] (inactive)

Question: Which max activity does the source give for `CNC(=O)Oc1cccc(-c2cn3cc(Cl)ccc3n2)c1` here?
Answer: 27.7% [at 0.38 µM] (inactive)
